Screen size: about 1,200 compounds; about 480 (40%) were called active. No rule for the calls is given here. So high a share suggests a set chosen from earlier hits. Not all results are given here. Measured potencies and affinities stand elsewhere.

The assay in a line: viability loss in human hepatoma cells – cell-based, CellTiter-Glo luminescence, cherry-pick, set 2, cytotoxicity control, dose response (AID 743395). Conditions: HepG2 viability, CellTiter-Glo ATP luminescence, 72 h; series mostly up to 26 µM.
`CCSc1nnc(N2C(=O)C(O)=C(C(=O)c3ccco3)C2c2cccc(OC)c2)s1` (stereo not drawn): the result was inactive.
Regarding `O=C(Nc1ccc(Cl)cn1)c1cccc2ccccc12`, the outcome was inactive.
Regarding `Cc1cccc(C)c1OCC(=O)OCC(=O)Nc1ccc(Cl)cn1`, the outcome was inactive.
As for `CC(=Nc1ccccc1O)c1sc2ccccc2c1O`, the call was inactive.
With `COc1ccc(N=C2C(=O)N3CCCc4cccc2c43)cc1`, the call was inactive.
`CCN(C(=O)CSc1nc2ccccc2c(=O)n1-c1ccccc1F)C1CCS(=O)(=O)C1` (stereo not drawn): the outcome was inactive.
As for `O=C(CN1C(=O)NC2(CCCCCCC2)C1=O)Nc1ccc(Br)cc1`, the outcome was inactive.
In the case of `Nc1ccccc1C(=O)N1O[C@@H]2C=C[C@H]1C2`, the call was inactive.
The result for `CCOC(=O)c1sc(NC(=O)c2c(CC)noc2C)nc1C` reads “inactive”.
For `CCOC(=O)c1sc2nc(Cc3ccc(Cl)cc3)[nH]c(=S)c2c1C` the value was “inactive”; for `CC1CCN(C(=O)c2ccc(S(=O)(=O)N3CCCC3)cc2)CC1`, “inactive”.
As for `Cc1noc(C)c1C(=O)NCC1COc2ccccc2O1` (stereo not drawn), the compound was classed as inactive.
On to `N#CC1c2ccccc2-c2ccccc2N1C(=O)c1ccccc1` (stereo not drawn), for which the outcome was inactive.
For `Cc1ccc(NC(=O)CSC2=NN3CCCC(=O)N=C3S2)c(C)c1` the value was “inactive”; for `COc1ccc(Cl)cc1NC(=O)CN(C)CC(=O)Nc1cc(OC)c(OC)c(OC)c1`, “inactive”.
On to `Fc1ccccc1/C=N/NC(=S)Nc1ccc(Cl)cc1Cl`, for which the compound was classed as inactive.
Regarding `COc1cccc(NC(=O)CN2C(=O)NC3(CCCCCC3)C2=O)c1`, the compound was called inactive.
`CC(=O)Nc1ccc(NC(=O)COc2cccc3c2OC(C)(C)C3)cc1`: the result was inactive.
Take `CCOC1=C/C(=C/c2c(N)n3nc(S(=O)(=O)CC)sc3nc2=O)C=CC1=O`: the outcome was inactive.
In the case of `COc1ccc(C=NNC(=O)CCCC(=O)NN=Cc2ccc(OC)c(O)c2)cc1O`, the compound was classed as inactive.
For `Fc1ccc(/C=N/NC(=S)Nc2ccc(Cl)cc2Cl)cc1`, the compound was called inactive.
On to `Cc1cccc(NC(=O)c2ccccc2NC(=O)C2CCCCC2)c1C`, for which the compound was classed as inactive.
As for `COc1ccc(/C=N/NC(=O)c2c(C)nc3ccc(Br)cn23)cc1OC`, the call was inactive.
For the compound `COc1cc(/C=C/C(=O)c2ccc3c(c2)OCO3)cc(Cl)c1O`, the compound was called inactive.
For the compound `Cc1cc(NC(=O)CN2C(=O)NC3(CCCCCC3)C2=O)ccc1Br`, the call was inactive.
As for `Cc1cnc(NC(=O)CCc2ccccc2)s1`, the compound was classed as inactive.
In the case of `CCC1=Nc2cc(C(=O)NCc3cccnc3)ccc2Sc2ccc(C)cc21`, the result was inactive.
As for `COc1cc(C(=O)NCC2CCCO2)ccc1OCc1ccc(Cl)cc1` (stereo not drawn), the result was inactive.
On to `CCn1c(SC(C)C(=O)NCC2CCCO2)nc2ccccc21` (stereo not drawn), for which the compound was called inactive.
As for `COc1ccccc1OCC(O)CN1C(=O)NC(C)(C)C1=O` (stereo not drawn), the compound was called inactive.
With `C/C=C/c1ccc([C@H]2[C@@H](CNC(=O)CC)N(C(=O)COC)[C@H]2CO)cc1`, the result was inactive.
Consider `CCN(C(=O)COC(=O)/C=C/c1c(C)nn(-c2ccccc2)c1C)c1c(N)n(Cc2ccccc2)c(=O)[nH]c1=O`, for which the call was inactive.
As for `CN(Cc1ccco1)c1ncnc2ccc(-c3ccc4c(ccn4C)c3)cc12`, the compound was called inactive.
Consider `COc1ccccc1C(=O)Nc1ccc2c(c1)nc(CCNC(=O)c1ccco1)n2C`, for which the outcome was inactive.
For `CC1(C)Cc2c(c(-c3ccco3)nc3sc4c(NCCN5CCOCC5)ncnc4c23)CO1`, the result was inactive.
For `O=C(c1cccc(S(=O)(=O)N2CCOCC2)c1)N1CCCC(C(F)(F)F)C1` (stereo not drawn), the compound was classed as inactive.
The result for `CN(CCOc1ccc(Cl)cc1)C(=O)c1cccc(S(=O)(=O)N2CCN(c3ccccc3)CC2)c1` reads “inactive”.
For the compound `CCN(CC)S(=O)(=O)c1ccc(NC(=O)C2CC(=O)N(c3ccc4c(c3)OCCO4)C2)cc1` (stereo not drawn), the compound was called inactive.
As for `Cn1cc(C(=O)OCC2CCN(CCNS(C)(=O)=O)CC2)c2ccccc21`, the compound was called inactive.
As to `Cc1cc(C(=O)N/N=C/c2ccc3c(c2)OCO3)c2ccccc2n1`, the compound was classed as inactive.
With `CCOc1ccc(NC(=O)c2ccccc2NC(=O)CNC2CCCC(C)C2C)cc1` (stereo not drawn), the call was inactive.
For the compound `COc1cc(C(=O)Nc2ccc(C)cc2)c2ccccc2n1`, the outcome was inactive.
For `COc1ccc(OCC(=O)N/N=C/C=C/c2ccccc2)cc1` the value was “inactive”; for `COc1ccc2[nH]c(C(=O)N/N=C/c3ccc(OC)c(O)c3)cc2c1`, “inactive”; for `CC(C)C[C@@H](COCc1ccc(C(F)(F)F)cc1)N1CCN(C(=O)c2ccc(C(F)(F)F)cc2)CCC1=O`, “inactive”.
The result for `CN(CC(=O)NCCc1ccc(S(N)(=O)=O)cc1)CC(=O)Nc1ccc(Cl)c(C(F)(F)F)c1` reads “inactive”; that for `Nc1c2c(nc3ccccc13)CCCC2`, “inactive”.
Take `CCOC1=C2CN(S(=O)(=O)c3ccc(C)cc3)CC[C@@H]2N(S(=O)(=O)c2ccc(C)cc2)[C@H](c2ccccc2)C1`: the compound was classed as inactive.
With `CCOC(=O)C1CCCN(c2nc3ccccc3nc2NS(=O)(=O)c2ccc(C)cc2)C1` (stereo not drawn), the call was inactive.
For `C[C@H]1C[C@H]2[C@@H]3CCC4=CC(=O)C=C[C@]4(C)[C@@]3(F)[C@@H](O)C[C@]2(C)[C@@]1(O)C(=O)CO` the value was “inactive”; for `COc1cccc(S(=O)(=O)N(C)C[C@@H]2Oc3cc(C4=CCCC4)ccc3S(=O)(=O)N([C@@H](C)CO)C[C@H]2C)c1`, “inactive”; for `Cc1ccc(-c2ccc3c(c2)O[C@@H](CN(C)C(=O)Nc2ccc(F)cc2)[C@@H](C)CN([C@@H](C)CO)S3(=O)=O)cc1`, “inactive”.
For `C[C@H]1CN([C@@H](C)CO)S(=O)(=O)c2ccc(C3=CCCCC3)cc2O[C@@H]1CN(C)C(=O)Cc1ccncc1` the value was “inactive”; for `Cc1ccc(-c2ccc3c(c2)O[C@H](CN(C)C(=O)Nc2ccc(C(F)(F)F)cc2)[C@@H](C)CN([C@@H](C)CO)S3(=O)=O)cc1`, “inactive”; for `Cc1ccc(-c2ccc3c(c2)O[C@@H](CN(C)C(=O)Nc2ccc(F)cc2)[C@@H](C)CN([C@H](C)CO)S3(=O)=O)cc1`, “inactive”.
`C[C@@H]1CN([C@H](C)CO)S(=O)(=O)c2ccc(-c3ccc(C#N)cc3)cc2O[C@H]1CN(C)Cc1cccc(F)c1`: the result was inactive.
Regarding `Cc1ccc(-c2ccc3c(c2)O[C@H](CN(C)C(=O)Nc2ccc(F)cc2)[C@@H](C)CN([C@@H](C)CO)S3(=O)=O)cc1`, the outcome was inactive.
With `C[C@@H]1CN([C@H](C)CO)S(=O)(=O)c2ccc(-c3ccc(C#N)cc3)cc2O[C@H]1CN(C)Cc1ccccn1`, the call was inactive.
`CC(=O)c1c(C)[nH]c(C(=O)OCc2nnc(-c3ccc([N+](=O)[O-])cc3)o2)c1C`: the compound was called inactive.
With `Cc1ccc(-c2ccc3c(c2)O[C@H](CN(C)C(=O)Nc2ccc(C(F)(F)F)cc2)[C@H](C)CN([C@@H](C)CO)S3(=O)=O)cc1`, the result was inactive.
For `C[C@@H]1CN([C@@H](C)CO)S(=O)(=O)c2ccc(-c3ccc(C#N)cc3)cc2O[C@H]1CN(C)Cc1cccc(F)c1` the value was “inactive”; for `C[C@@H]1CN([C@H](C)CO)S(=O)(=O)c2ccc(C#CC3CC3)cc2O[C@H]1CN(C)Cc1ccccn1`, “inactive”.
In the case of `C[C@@H]1CN([C@@H](C)CO)S(=O)(=O)c2ccc(C#Cc3ccc(F)cc3)cc2O[C@H]1CN(C)C(=O)c1ccccn1`, the compound was called inactive.

For the origin of these results see PubChem BioAssay AID743395 (Broad Institute, 2014).
